# Experimental data: the antibiotic and cytotoxicity screens of Wong et al. (2023)
# In all, about 39,000 compounds went through this assay and about 3,300 (8.5%) were called active. The list comes from a sample in which actives are over-represented; it also holds similar structures and randomly drawn compounds.
# System: HepG2
# Assay: cytotoxicity call (relative viability < 0.9)
# Settings: 10 µM
row,SMILES,cytotoxicity call
1,COc1ccc(CN(C)C[C@H]2OCCCC[C@@H](C)Oc3ccc(NC(=O)Nc4ccccc4)cc3C(=O)N([C@H](C)CO)C[C@H]2C)cc1,active
2,C=C1CC2C3C=C(C)C4=CC(=O)CCC4(C)C3CCC2(C)C1(OC(C)=O)C(C)=O (configuration not stated),inactive
3,CC(C)NC(=O)Nc1ccc2c(c1)CC(=O)N([C@H](C)CO)C[C@H](C)[C@H](CN(C)Cc1ccc(Oc3ccccc3)cc1)O2,inactive
4,COc1cc2c(Oc3ccc(NC(=O)C4(C(=O)Nc5ccc(F)cc5)CC4)cc3F)ccnc2cc1OCCCN1CCOCC1,active
5,COc1ccc([C@@H]([C@H](Cc2ccccc2)OC(C)=O)N2C[C@@H](CC(=O)N(C)C)[C@@H]3C(=NO[C@H]3c3ccccc3)[C@@H]2Cc2ccccc2)cc1,inactive
6,CCS(=O)(=O)Nc1ccc2c(c1)C(=O)N(C)[C@H]1CC[C@@H](CC(=O)NCc3ccccc3F)O[C@@H]1CO2,inactive
7,C[C@@H]1CN([C@@H](C)CO)C(=O)c2cc(NC(=O)CCC(F)(F)F)ccc2O[C@@H](C)CCCCO[C@H]1CN(C)Cc1ccc(Cl)c(Cl)c1,inactive
8,Cc1ccc(S(=O)(=O)N(C)C[C@H]2Oc3ccc(NS(=O)(=O)c4cccs4)cc3C(=O)N([C@@H](C)CO)C[C@H]2C)cc1,inactive
9,C[C@@H]1CN([C@@H](C)CO)C(=O)c2cc(NS(=O)(=O)c3ccc(F)cc3)ccc2O[C@@H](C)CCCCO[C@@H]1CN(C)C(=O)Nc1ccc(C(F)(F)F)cc1,active
10,O=C(C[C@H]1CC[C@H]2[C@@H](COC[C@@H](O)CN2S(=O)(=O)c2ccc(F)cc2)O1)N[C@H]1CCN(Cc2ccccc2)C1,inactive
11,NC[C@H]1OB(O)c2c(OCCO)ccc(Cl)c21,inactive
12,C[C@H](CO)N1C[C@H](C)[C@H](CN(C)S(=O)(=O)c2ccc(F)cc2)Oc2cc(C#Cc3ccncc3)ccc2S1(=O)=O,active
13,CNc1nc(SCC(N)=O)nc(N2CCOCC2)n1,active
14,C[C@@H]1CN([C@@H](C)CO)C(=O)c2cccc(NS(=O)(=O)c3ccc(F)cc3)c2O[C@@H]1CN(C)Cc1ccc(-c2ccccc2)cc1,active
15,CC(C)NC(=O)Nc1cccc2c1O[C@@H](CN(C)Cc1ccc(C(=O)O)cc1)[C@H](C)CN([C@H](C)CO)C2=O,inactive
16,Cc1noc(C)c1NC(=O)N(C)C[C@H]1Oc2c(NC(=O)C3CC3)cccc2C(=O)N([C@H](C)CO)C[C@H]1C,inactive
17,CC(CCC(=O)O)C1CCC2C3CCC4CC(O)CCC4(C)C3CCC12C (configuration not stated),inactive
18,NCCc1[nH]cnc1-c1cccs1,inactive
19,CC(C)Cc1ccc([C@@H](C)C(=O)Nc2ccc(Cl)cc2)cc1,active
20,S=c1[nH]nc(C2CCCCC2)[nH]1,inactive
21,C[C@@H]1CN([C@@H](C)CO)C(=O)c2cc(NC(=O)CCCN(C)C)ccc2O[C@@H]1CN(C)S(=O)(=O)c1ccc(F)cc1,inactive

row,SMILES,cytotoxicity call
1,COc1ccc(NC(=O)Nc2ccc3c(c2)C(=O)N([C@H](C)CO)C[C@H](C)[C@H](CN(C)Cc2ccncc2)OCCCC[C@@H](C)O3)cc1,inactive
2,COCCOC(=O)N1C(=O)[C@@]2(c3cc(C#CCC(C(=O)OC)C(=O)OC)ccc31)[C@H](C(=O)Nc1nc3ccccc3s1)[C@H]1C(=O)O[C@H](c3ccccc3)[C@H](c3ccccc3)N1[C@@H]2c1ccccc1OCCO,inactive
3,C[C@H]1CN([C@@H](C)CO)C(=O)c2cc(NC(=O)Cc3ccccc3)ccc2O[C@H]1CN(C)Cc1ccc(-c2ccccc2)cc1,inactive
4,C[C@H](CO)N1C[C@H](C)[C@@H](CN(C)C(=O)NC2CCCCC2)Oc2cc(-c3cccnc3)ccc2S1(=O)=O,inactive
5,CN(C)CCCN1c2ccccc2CCc2ccc(Cl)cc21.Cl,inactive
6,O=C1/C(=C/c2cn(-c3ccccc3)nc2-c2ccc(OCc3ccccc3)cc2)SC(=S)N1CCS(=O)(=O)O,inactive
7,C[C@H](CO)N1C[C@H](C)[C@@H](CN(C)Cc2ccc(Oc3ccccc3)cc2)Oc2ccc(NS(=O)(=O)c3ccccc3)cc2C1=O,inactive
8,COc1ccc(S(=O)(=O)N(C)C[C@@H]2OCCCC[C@@H](C)Oc3ccc(NC(=O)Nc4ccc(F)cc4)cc3C(=O)N([C@@H](C)CO)C[C@H]2C)cc1,inactive
9,O=C1O[C@H](c2ccccc2)[C@H](c2ccccc2)N2[C@H]1[C@@H](C(=O)Nc1nc3ccccc3s1)[C@]1(C(=O)Nc3ccc(C#CCCO)cc31)[C@H]2c1ccc(OCCO)cc1,inactive
10,COc1ccc(NC(=O)Nc2cccc3c2O[C@@H](CN(C)S(C)(=O)=O)[C@H](C)CN([C@H](C)CO)C3=O)cc1,inactive
11,COC(=O)C1=C(C#N)NC(C)=C(C(=O)OC(C)C)C1c1cccc([N+](=O)[O-])c1 (configuration not stated),active
12,CC(C)NC(=O)Nc1ccc2c(c1)C(=O)N([C@@H](C)CO)C[C@H](C)[C@@H](CN(C)S(=O)(=O)c1ccc(F)cc1)O2,inactive
13,COc1ccc(CCNC(=O)[C@@]2(Cc3ccccc3I)c3ccccc3C(=O)N(Cc3ccccc3OC)[C@H]2c2ccc(CO)cc2)cc1,inactive
14,Cc1noc(C)c1NC(=O)Nc1ccc2c(c1)C(=O)N([C@@H](C)CO)C[C@@H](C)[C@H](CN(C)S(=O)(=O)c1cccs1)OCCCC[C@@H](C)O2,inactive
15,CN1CCc2nc(C(=O)N[C@@H]3C[C@@H](C(=O)N(C)C)CC[C@@H]3NC(=O)C(=O)Nc3ccc(Cl)cn3)sc2C1,inactive
16,CCc1nc2ccc(C(=O)Nc3cc(-c4ccccc4)ccc3OC)cn2c1N(CCN(C)C)CC1CC1,active
17,C[C@@H]1CN([C@@H](C)CO)C(=O)c2cc(C#CC3(O)CCCC3)cnc2O[C@H]1CN(C)C(=O)Cc1ccncc1,inactive
18,COc1ccc(S(=O)(=O)Nc2ccc3c(c2)CC(=O)N([C@@H](C)CO)C[C@H](C)[C@@H](CN(C)Cc2ccc(Cl)c(Cl)c2)O3)cc1,inactive
19,O=S(=O)(c1cccc(OC(F)F)c1)N1[C@@H]2CC[C@@H](C2)[C@H]1c1nc2cccc(OCc3ccccc3)c2[nH]1,inactive
20,COc1ccc(NC(=O)Nc2ccc3c(c2)C(=O)N([C@@H](C)CO)C[C@@H](C)[C@@H](CN(C)Cc2ccc(C(=O)O)cc2)OCCCC[C@@H](C)O3)cc1,inactive
21,C[C@H](CO)N1C[C@H](C)[C@@H](CN(C)Cc2ccc(C(F)(F)F)cc2)Oc2ccc(NC(=O)CCCCCC(=O)Nc3ccccc3N)cc2CC1=O,inactive

row,SMILES,cytotoxicity call
1,C[C@H]1CN([C@@H](C)CO)C(=O)c2cc(C#Cc3cccc(F)c3)cnc2O[C@@H]1CN(C)CC1CCOCC1,inactive
2,COc1ccc(S(=O)(=O)N(C)C[C@H]2OCCCC[C@H](C)Oc3ccc(NC(=O)Nc4ccc(C(F)(F)F)cc4)cc3C(=O)N([C@@H](C)CO)C[C@H]2C)cc1,inactive
3,C[C@@H]1CN([C@H](C)CO)C(=O)c2cc(NC(=O)Cn3cnnn3)ccc2O[C@@H]1CN(C)Cc1ccc(C(=O)O)cc1,inactive
4,C[C@H](CO)N1C[C@H](C)[C@@H](CN(C)Cc2ccc(-c3ccccc3)cc2)Oc2ccc(NC(=O)C3CCCCC3)cc2C1=O,inactive
5,C[C@@H]1CN([C@H](C)CO)C(=O)Cc2cc(NC(=O)Nc3ccc(F)cc3)ccc2O[C@@H]1CN(C)Cc1ccc(C(F)(F)F)cc1,active
6,C[C@H](CO)N1C[C@H](C)[C@@H](CN(C)C(=O)Nc2ccccc2)Oc2ccc(NC(=O)Nc3cccc4ccccc34)cc2C1=O,inactive
7,COc1cc2c3cc1Oc1cc(ccc1O)C[C@@H]1c4c(cc(OC)c(O)c4Oc4ccc(cc4)C[C@@H]3N(C)CC2)CC[N+]1(C)C,inactive
8,C[C@H](CO)N1C[C@H](C)[C@@H](CN(C)C(=O)Nc2cccc3ccccc23)Oc2c(NC(=O)Nc3ccc(C(F)(F)F)cc3)cccc2C1=O,inactive
9,C[C@@H]1CN([C@H](C)CO)C(=O)c2cc(NC(=O)Nc3cccc4ccccc34)ccc2O[C@@H](C)CCCCO[C@@H]1CN(C)CC1CCCCC1,active
10,O=C(C[C@H]1CC[C@@H]2[C@H](COC[C@@H](O)CN2S(=O)(=O)c2ccccc2)O1)N[C@@H]1CCN(Cc2ccccc2)C1,inactive
11,O=C(C[C@@H]1C[C@@H]2c3cc(NC(=O)Nc4ccccc4)ccc3O[C@@H]2[C@H](CO)O1)NCCN1CCCCC1,inactive
12,C[C@H]1CN([C@@H](C)CO)C(=O)Cc2cc(NC(=O)Nc3ccc(C(F)(F)F)cc3)ccc2O[C@@H]1CN(C)Cc1ccc(Oc2ccccc2)cc1,inactive
13,C[C@@H]1CN([C@H](C)CO)C(=O)Cc2cc(NC(=O)CCC(F)(F)F)ccc2O[C@H]1CN(C)Cc1ccc(-c2ccccc2)cc1,active
14,C[C@H](CO)N1C[C@H](C)[C@@H](CN(C)Cc2ccc3c(c2)OCO3)Oc2c(NC(=O)C3CCOCC3)cccc2C1=O,inactive
15,COc1cccc(OC)c1C(=O)NC1C(=O)N2C1SC(C)(C)C2C(=O)[O-].[Na+] (configuration not stated),inactive
16,CCC(=O)OCC(=O)C1(OC(=O)CC)C(C)CC2C3CCC4=CC(=O)C=CC4(C)C3(F)C(O)CC21C (configuration not stated),inactive
17,C[C@@H]1CCCCO[C@H](CN(C)CC2CCCCC2)[C@H](C)CN([C@H](C)CO)C(=O)c2cc(NS(=O)(=O)c3ccc(Cl)cc3)ccc2O1,inactive
18,C[C@H](CO)N1C[C@H](C)[C@@H](CN(C)C(=O)Nc2ccc3c(c2)OCO3)Oc2ccc(NC(=O)CCN3CCOCC3)cc2CC1=O,inactive
19,C[C@H]1CN([C@@H](C)CO)C(=O)Cc2cc(NC(=O)Nc3ccc(C(F)(F)F)cc3)ccc2O[C@@H]1CN(C)C(=O)Nc1ccccc1,inactive
20,C[C@@H]1CCCCO[C@H](CN(C)C(=O)Nc2ccc(C(F)(F)F)cc2)[C@@H](C)CN([C@@H](C)CO)C(=O)c2cc(NC(=O)Nc3ccccc3)ccc2O1,active
